# Measured values: the supplement of paper PMC4466140
# Biological target: CaNbp2
# Assay: SPOT peptide array binding signal intensity (averaged, normalized) (arbitrary units (background-subtracted, floor 0; scale differs between SH3 domains)); higher = stronger binding of the SH3 domain to the peptide
# Method in brief: (§1)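 The binding signal is the normalized, background-subtracted spot intensity averaged over replicates; its arbitrary units differ between domains. It was obtained by incubating 10 μg/ml GST-fused SH3 domains from four yeast species overnight at 4°C in TBS-based blocking buffer on cellulose membranes with synthetic 15-mer peptides, cysteines replaced by serines, then detecting with anti-GST antibody, HRP anti-mouse secondary and luminol.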
row,Binder,SPOT peptide array binding signal intensity
1,NSVPIMPTLPPRPYI,400

# Biological target: CaRvs167
# Assay: as above
# Method in brief: as §1
row,Binder,SPOT peptide array binding signal intensity
1,NSVPIMPTLPPRPYI,423

# Biological target: CaRvs167-3
# Assay: as above
# Method in brief: as §1
row,Binder,SPOT peptide array binding signal intensity
1,NSVPIMPTLPPRPYI,≤ 0

# Biological target: CaSho1
# Assay: as above
# Method in brief: as §1
row,Binder,SPOT peptide array binding signal intensity
1,NSVPIMPTLPPRPYI,260

# Biological target: CaSla1-D1-D2
# Assay: as above
# Method in brief: as §1
row,Binder,SPOT peptide array binding signal intensity
1,NSVPIMPTLPPRPYI,52

# Biological target: CaSla1-D3
# Assay: as above
# Method in brief: as §1
row,Binder,SPOT peptide array binding signal intensity
1,NSVPIMPTLPPRPYI,46

# Biological target: ScAbp1
# Assay: as above
# Method in brief: as §1
row,Binder,SPOT peptide array binding signal intensity
1,NSVPIMPTLPPRPYI,≤ 0

# Biological target: ScBbc1
# Assay: as above
# Method in brief: as §1
row,Binder,SPOT peptide array binding signal intensity
1,NSVPIMPTLPPRPYI,128

# Biological target: ScBem1-D1
# Assay: as above
# Method in brief: as §1
row,Binder,SPOT peptide array binding signal intensity
1,NSVPIMPTLPPRPYI,≤ 0

# Biological target: ScBzz1-D1
# Assay: as above
# Method in brief: as §1
row,Binder,SPOT peptide array binding signal intensity
1,NSVPIMPTLPPRPYI,3

# Biological target: ScBzz1-D2
# Assay: as above
# Method in brief: as §1
row,Binder,SPOT peptide array binding signal intensity
1,NSVPIMPTLPPRPYI,1

# Biological target: ScCyk3
# Assay: as above
# Method in brief: as §1
row,Binder,SPOT peptide array binding signal intensity
1,NSVPIMPTLPPRPYI,≤ 0

# Biological target: ScFus1
# Assay: as above
# Method in brief: as §1
row,Binder,SPOT peptide array binding signal intensity
1,NSVPIMPTLPPRPYI,40.5

# Biological target: ScHof1
# Assay: as above
# Method in brief: as §1
row,Binder,SPOT peptide array binding signal intensity
1,NSVPIMPTLPPRPYI,252

# Biological target: ScHse1
# Assay: as above
# Method in brief: as §1
row,Binder,SPOT peptide array binding signal intensity
1,NSVPIMPTLPPRPYI,26.5

# Biological target: ScLsb1
# Assay: as above
# Method in brief: as §1
row,Binder,SPOT peptide array binding signal intensity
1,NSVPIMPTLPPRPYI,380

# Biological target: ScLsb2
# Assay: as above
# Method in brief: as §1
row,Binder,SPOT peptide array binding signal intensity
1,NSVPIMPTLPPRPYI,128

# Biological target: ScLsb3
# Assay: as above
# Method in brief: as §1
row,Binder,SPOT peptide array binding signal intensity
1,NSVPIMPTLPPRPYI,3460

# Biological target: ScLsb4
# Assay: as above
# Method in brief: as §1
row,Binder,SPOT peptide array binding signal intensity
1,NSVPIMPTLPPRPYI,2610

# Biological target: ScMyo3
# Assay: as above
# Method in brief: as §1
row,Binder,SPOT peptide array binding signal intensity
1,NSVPIMPTLPPRPYI,668

# Biological target: ScMyo5
# Assay: as above
# Method in brief: as §1
row,Binder,SPOT peptide array binding signal intensity
1,NSVPIMPTLPPRPYI,107

# Biological target: ScNbp2
# Assay: as above
# Method in brief: as §1
row,Binder,SPOT peptide array binding signal intensity
1,NSVPIMPTLPPRPYI,210

# Biological target: ScPex13
# Assay: as above
# Method in brief: as §1
row,Binder,SPOT peptide array binding signal intensity
1,NSVPIMPTLPPRPYI,1530

# Biological target: ScRvs167
# Assay: as above
# Method in brief: as §1
row,Binder,SPOT peptide array binding signal intensity
1,NSVPIMPTLPPRPYI,834

# Biological target: ScSho1
# Assay: as above
# Method in brief: as §1
row,Binder,SPOT peptide array binding signal intensity
1,NSVPIMPTLPPRPYI,154

# Biological target: ScSla1-D1-D2
# Assay: as above
# Method in brief: as §1
row,Binder,SPOT peptide array binding signal intensity
1,NSVPIMPTLPPRPYI,2

# Biological target: ScSla1-D3
# Assay: as above
# Method in brief: as §1
row,Binder,SPOT peptide array binding signal intensity
1,NSVPIMPTLPPRPYI,72

# Biological target: SpAbp1-D1
# Assay: as above
# Method in brief: as §1
row,Binder,SPOT peptide array binding signal intensity
1,NSVPIMPTLPPRPYI,≤ 0

# Biological target: SpBbc1
# Assay: as above
# Method in brief: as §1
row,Binder,SPOT peptide array binding signal intensity
1,NSVPIMPTLPPRPYI,50

# Biological target: SpBzz1-D1
# Assay: as above
# Method in brief: as §1
row,Binder,SPOT peptide array binding signal intensity
1,NSVPIMPTLPPRPYI,78

# Biological target: SpBzz1-D2
# Assay: as above
# Method in brief: as §1
row,Binder,SPOT peptide array binding signal intensity
1,NSVPIMPTLPPRPYI,0.5

# Biological target: SpCyk3
# Assay: as above
# Method in brief: as §1
row,Binder,SPOT peptide array binding signal intensity
1,NSVPIMPTLPPRPYI,6

# Biological target: SpHof1
# Assay: as above
# Method in brief: as §1
row,Binder,SPOT peptide array binding signal intensity
1,NSVPIMPTLPPRPYI,6.5

# Biological target: SpHof1-2
# Assay: as above
# Method in brief: as §1
row,Binder,SPOT peptide array binding signal intensity
1,NSVPIMPTLPPRPYI,34.5

# Biological target: SpHof1-3
# Assay: as above
# Method in brief: as §1
row,Binder,SPOT peptide array binding signal intensity
1,NSVPIMPTLPPRPYI,18.8

# Biological target: SpHse1
# Assay: as above
# Method in brief: as §1
row,Binder,SPOT peptide array binding signal intensity
1,NSVPIMPTLPPRPYI,214

# Biological target: SpLsb1
# Assay: as above
# Method in brief: as §1
row,Binder,SPOT peptide array binding signal intensity
1,NSVPIMPTLPPRPYI,523

# Biological target: SpLsb4
# Assay: as above
# Method in brief: as §1
row,Binder,SPOT peptide array binding signal intensity
1,NSVPIMPTLPPRPYI,4060

# Biological target: SpMyo1
# Assay: as above
# Method in brief: as §1
row,Binder,SPOT peptide array binding signal intensity
1,NSVPIMPTLPPRPYI,378

# Biological target: SpNbp2
# Assay: as above
# Method in brief: as §1
row,Binder,SPOT peptide array binding signal intensity
1,NSVPIMPTLPPRPYI,76.5

# Biological target: SpPex13
# Assay: as above
# Method in brief: as §1
row,Binder,SPOT peptide array binding signal intensity
1,NSVPIMPTLPPRPYI,25

# Biological target: SpRvs167
# Assay: as above
# Method in brief: as §1
row,Binder,SPOT peptide array binding signal intensity
1,NSVPIMPTLPPRPYI,1070

# Biological target: SpSla1-D1-D2
# Assay: as above
# Method in brief: as §1
row,Binder,SPOT peptide array binding signal intensity
1,NSVPIMPTLPPRPYI,≤ 0

# Biological target: SpSla1-D3
# Assay: as above
# Method in brief: as §1
row,Binder,SPOT peptide array binding signal intensity
1,NSVPIMPTLPPRPYI,21.5
